Most compounds without a hit are left out; they make up all but 4.7% or so of the library.
DRD3 antagonist – D3 dopamine receptor (human) antagonism; D3R cells, DiscoveRx beta-arrestin luminescence, antagonist mode; hits give low values; hit rate 2.5% among 360,000; max response, negative = inhibition, %; P35462; in the data active = max response below about -50%; inconclusive = no clear call, values can overlap the other calls
Target sequence (P35462 whole entry, looked up): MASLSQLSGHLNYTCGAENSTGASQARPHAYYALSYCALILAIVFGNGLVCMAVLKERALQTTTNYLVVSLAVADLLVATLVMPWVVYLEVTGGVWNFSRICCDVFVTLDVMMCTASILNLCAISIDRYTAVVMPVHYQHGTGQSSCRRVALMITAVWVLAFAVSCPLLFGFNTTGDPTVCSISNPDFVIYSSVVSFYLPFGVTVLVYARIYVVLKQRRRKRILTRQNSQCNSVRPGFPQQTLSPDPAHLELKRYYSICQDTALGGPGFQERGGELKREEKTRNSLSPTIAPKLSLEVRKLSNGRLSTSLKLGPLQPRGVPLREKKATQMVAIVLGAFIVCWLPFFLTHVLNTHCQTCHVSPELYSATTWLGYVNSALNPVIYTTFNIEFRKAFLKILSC
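Cells expressing the human receptor were seeded at 1500 cells/well, incubated overnight at 37 degrees C in 5% CO2, then exposed to library compounds with dopamine controls for 90 minutes at 37 degrees C before luminescent detection.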
S2 tox – cell viability loss in ATXN counter-screen | S2 cells (HEK-293 line with an ATXN2-luciferase reporter) viability, CellTiter-Fluor protease fluorescence, 24 h | AID 651635 | Potency, µM (doses to about 56.7 µM), most hits filed as cytotoxic | hit rate 0.49% among 400,000; also: nearly all actives have a fitted effect of over 40% in size
ATXN2 expr inh – inhibitors of ATXN2 expression. hit rate 0.72% among 360,000. HEK-293 ATXN2-luciferase reporter, luminescence, 24 h. Potency, µM (series often up to 57 µM), actives largely listed as inhibitors; also: nearly all actives have a fitted effect of over 55% in size
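ATXN2-luciferase reporter cells (luciferase flanked by upstream and downstream ATXN2 gene portions) were treated 24 h at 37 °C with compounds at up to 57 uM. SteadyGlo luminescence gave expression; GF-AFC fluorescence gave viability.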
HepG2 viability – kills HepG2 cells in TGF-b inhibitor counter-screen; HepG2 CAGA-GFP viability, ATP luminescence, 18 h; Potency, µM (doses to about 46.1 µM), actives largely listed as cytotoxic; AID 588856; hit rate 0.76% among 410,000
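HepG2 CAGA-GFP cells (1000/well, DMEM with 1% FBS) received compound, then TGF-beta at 500 pg/mL final, and were incubated 18 hours at 37 degrees C. Viability was read by CellTiter-Glo luminescence. Media-only wells were set as complete cell-killing and DMSO as no toxicity.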
D3 ag – activates the human D3 dopamine receptor; P35462; D3R DiscoveRx beta-arrestin cells, luminescence, 90 min; max activation, %; hit rate 0.58% among 410,000; AID 652048; in the data active = max activation above about 30%
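Agonist mode: compounds and dopamine controls were applied to plated cells for 90 min at 37 degrees C after an overnight attachment at 1500 cells/well. Luminescent read-out followed 30 - 60 minutes at room temperature with DiscoveRx detection reagent.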
TGFb inhibitor – blocks TGF-b signaling; HepG2 CAGA-GFP TGF-b/SMAD3 reporter, GFP fluorescence, 18 h; TGF-beta stimulated, 500 pg/mL final; Potency, µM (highest dose often 46.1 µM), usual class: inhibitors; hit rate 1.2% among 410,000; AID 588855; also: nearly all actives have a fitted effect of over 65% in size
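HEPG2 CAGA-GFP, 1000 cells/well; 2 h settle, 37 C; cpd via pin tool; TGF-b 500 pg/mL final; 18 h, 37 C; GFP imaging ex488/em500-530; %Activity normalised to -TGF-b and +DMSO controls; CRC fit, curve class.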
A number is an active result; . = inactive; ? = inconclusive; / = no result given; ! = a repeat was not active; [ ] = dose if it differs, or a comment. Unless noted, calls follow the shape of the dose curve; as a rule, active = well fitted curve in the direction sought with a large enough effect; inconclusive = small, poorly fitted or top-dose-only effect, or another doubt; inactive = no such curve, though single readings can be large; an effect the other way counts as inactive or inconclusive.

SMILES	DRD3 antagonist	S2 tox	ATXN2 expr inh	HepG2 viability	D3 ag	TGFb inhibitor
COc1ccc(-c2noc(=O)n2Cc2cc(C)ccc2C)cc1	.	.	.	.	.	.
Cc1ccccc1C(=O)Nc1ccc(C(=O)OCc2cc(=O)n3nc(C4CC4)sc3n2)cc1	/	?	?	.	.	.
Oc1cccc[c]1[Hg][Cl]	/	/	/	/	.	/
Cc1c(C)c2c(OCC(=O)N[C@@H](C)C(=O)O)cc3c(c2oc1=O)CCC(C)(C)O3	.	.	.	.	.	?
c1ccc2c(c1)CC1CNCc3cccc(c31)S2 (stereo not given)	.	.	.	.	.	.
COc1cc(C[C@@H](C)N)c(OC)cc1C	/	?	.	/	.	/
CCN(CC)CCOC(=O)C(C)(c1ccccc1)c1ccccc1	/	.	.	/	.	/
CCOC(=O)[C@]12Cc3cc(Cl)ccc3[C@H]1N(C)C(=O)c1ccccc12	.	.	.	/	.	/
C=C1C[C@H]2[C@H]3CCC(=O)[C@@]3(C)CC[C@@H]2[C@@]2(C)C=CC(=O)C=C12	/	/	.	/	/	/
N#Cc1cc(NC(=O)c2ccc(Cl)cc2)ccc1Sc1ccccc1	.	?	?	.	.	?
c1ccc(CCCN2CCN(CCOC(c3ccccc3)c3ccccc3)CC2)cc1	-75.6	?	27.3µM!	11.2µM	.	?
Fc1ccc(C(OCCN2CCCC2)c2ccc(F)cc2)cc1	-61.5	.	.	.	.	.
CC(C)C[C@H]1C(=O)N2CCC[C@@H]2[C@@]2(O)O[C@](NC(=O)[C@@H]3C=C4c5cccc6[nH]cc(c56)C[C@@H]4N(C)C3)(C(C)C)C(=O)N12	/	.	/	/	/	/
C=C(C)[C@H]1[C@H]2OC(=O)[C@@H]1[C@]1(O)C[C@H]3O[C@]34C(=O)O[C@H]2[C@@]14C	/	.	/	/	/	/
CN(C)C1C(=O)C(C(N)=O)=C(O)C2(O)C(=O)C3=C(O)c4c(O)cccc4C(C)(O)C3CC12 (stereo not given)	.	.	.	.	.	.
CC1(C)S[C@@H]2[C@H](N)C(=O)N2[C@H]1C(=O)O	/	/	/	/	.	/
CCCc1c(-c2ccccc2F)ncn1CCc1ccccc1OC	.	?	?	/	.	/
CCCCOc1ccc(C(=O)NCCc2csc(-c3ccc(OC)cc3)n2)cc1	/	/	/	.	.	?
Cc1cccc(CN2CCN(c3ccc(Cl)cc3)CC2)c1	-94.6	?	/	.	.	?
C#CCN1CCN(c2ccc(F)cc2)CC1	.	.	.	.	.	.
CCN(CC)CCCOC(=O)C(OC(C)C)(c1ccccc1)c1ccccc1	-100.8	?	?	.	.	.
Cc1ccc(O)c(CN2CCN(c3ccccc3)CC2)c1	-80.0	.	.	.	.	.
C[C@]12CCC3C(CC[C@H]4C[C@H](O)CC[C@]34C)C1C[C@@H](O)[C@H]2O (stereo not given in full)	.	.	.	14.1µM	.	.
CCCCCCCCCC(CC)c1ccc(S(=O)(=O)O)cc1 (stereo not given)	/	31.6µM	.	/	.	/
CC(CCc1ccccc1)NC(C)C(O)c1ccc(O)cc1 (stereo not given)	-70.5	.	.	.	.	.
SMILES	DRD3 antagonist	S2 tox	ATXN2 expr inh	HepG2 viability	D3 ag	TGFb inhibitor
Clc1ccc(C(Cn2ccnc2)OCc2csc3c(Cl)cccc23)c(Cl)c1 (stereo not given)	.	/	22.4µM	.	.	?
CCCC(C)C1(CC)C(=O)N=C(S)NC1=O (stereo not given)	/	.	.	/	.	/
O=C(Oc1ccc([N+](=O)[O-])cc1)N1CCN(Cc2cccc(Oc3ccccc3)c2)CC1	/	/	.	/	/	/
CCOC(=O)[C@]12Cc3cc(Cl)ccc3[C@H]1N(CC(=O)OC)C(=O)c1ccccc12	.	7.94µM	7.08µM	/	.	/
Brc1cc2c(cc1CN1CCN(c3ccccc3)CC1)OCCO2	-73.4	.	.	.	.	.
O=Cc1cn(Cc2ccccc2[N+](=O)[O-])c2ccccc12	.	.	.[11.3 µM]	.	.	?
Cc1c(C=O)c2ccccc2n1Cc1cccc(F)c1	.	.	.	.	.	1.78µM
CCCN1CCC[C@H](c2cccc(O)c2)C1	.	.	.	.	121.1	.
CCOC(=O)[C@]12Cc3cc(Cl)ccc3[C@H]1N(C(C)C)C(=O)c1ccccc12	.	6.31µM	5.62µM	/	.	/
O=C(Cn1c(=O)oc2cc(Cl)ccc21)Nc1cccc(C(F)(F)F)c1	/	/	/	.	.	?
Oc1ccc(Cl)cc1CN1CCN(Cc2ccccc2)CC1	-65.5	.	.	.	.	.
Fc1ccc(C(OCCN2CCCC2)c2ccc(Br)cc2)cc1 (stereo not given)	-73.3	.	.	.	.	?
O=Cc1cn(Cc2ccc(F)cc2)c2ccccc12	.	.	14.1µM	.	.	0.708µM
COC(=O)C1=C(C(=O)OC)C2OC1c1cc3ccccc3cc12	-58.0	?	?	.	.	?
CCc1nc2c(OCc3ccc(C(F)(F)F)cc3)cccn2c1N(C)C(=O)C(C)C	.	?	?	.	.	.
COc1ccc(CN2CCN(c3ccccc3)CC2)c(C)c1C	-75.3	.	.	.	.	.
Cn1c(=O)oc2cc(S(=O)(=O)N3CCCC(C(=O)NCc4ccccc4Cl)C3)ccc21 (stereo not given)	/	.	.	.	.	.
O=C(CN1CCOCC1)c1ccc2ccccc2c1	/	/	/	.	/	.
CN(C)C1CCc2[nH]c3c(F)cc(F)cc3c2C1 (stereo not given)	-104.7	.	/	.	.	.
COC(=O)C1=C(c2ccc(-c3ccccc3)c(F)c2)C[C@@H]2CC[C@H]1N2C(=O)NCCO	.	.	.	.	.	.
Oc1cc2c(cc1CN1CCN(c3ccc(F)cc3)CC1)OCO2	-66.5	.	.	.	.	.
CNC(=O)N1N=C(c2ccc(N)cc2)c2cc3c(cc2CC1C)OCO3 (stereo not given)	/	/	.	/	/	/
COc1ccc(CN2Cc3cnnn3-c3ccccc3C2c2ccccc2)cc1 (stereo not given)	.	.	.	.	.	.
[O]=[Cd]	/	/	/	/	.	/
O=[N+]([O-])c1ccc(N2CCCC(C(F)(F)F)C2)c2ccncc12 (stereo not given)	.	.	.	.	31.7	?
COc1cc(C=O)ccc1OC(=O)Nc1ccccc1	.	.	.	.	.	.
CCOc1cccc(CC(=O)NCc2ccc3c(c2)CCN3C(=O)c2cccc(C)c2)c1OCC	/	28.2µM	?	.	.	?

Compound activity deposited in PubChem BioAssay by National Center for Advancing Translational Sciences (NCATS).
